The results in this text go back to ChEMBL document CHEMBL1157539, “Thousands of chemical starting points for antimalarial lead identification” (Nature, 2010).

Holding throughout (format): functional
The test system of test [1] is Plasmodium falciparum. Put plainly: GSK_TCMDC: Inhibition of Plasmodium falciparum 3D7 in whole red blood cells, using parasite LDH activity as an index of growth. Test compounds present at 2uM.
In test [2] the test system is Plasmodium falciparum. Put plainly: GSK_TCMDC: Inhibition of Plasmodium falciparum Dd2 in whole red blood cells, using parasite LDH activity as an index of growth. Test compounds present at 2uM.
The test system of the next test is HepG2. In words: GSK_TCMDC: Percent inhibition of human HepG2 cell line. Test compounds present at 10uM.

As to `Cc1cccc2nc(-c3cccc(-c4ccc(NC(=O)C(C)C(=O)NC(C)C)cc4)c3)[nH]c12` (stereo not drawn), the figures for the Inhibition in the test on Plasmodium falciparum [1], in the test on Plasmodium falciparum [2] and in the test with HepG2 were 85%, 26% and 13%, respectively.

In the case of `O=c1cc(NCCCNCc2cccc(C(F)(F)F)c2Cl)[nH]c2ccccc12`, the Inhibition in the test with Plasmodium falciparum [1] was found to be 94%; with Plasmodium falciparum [2], 24%; in the test on HepG2 it was 0%.

Regarding `CCCCc1ccc(C(=O)Nc2ccc3nc(N4CCN(C)CC4)cc(C)c3c2)cc1`, the Inhibition in the test with Plasmodium falciparum [1] was 90%; in the test with Plasmodium falciparum [2], 21%; with HepG2 it was 44%.

For `COc1ccccc1-c1cccc2c(NC(=O)Nc3ccc4nccc(N5CCN(C)CC5)c4c3)ccnc12`, the Inhibition in the test with Plasmodium falciparum [1] worked out at 94%; with Plasmodium falciparum [2], 34%; with HepG2, 3%.

With `COc1cccc2cc(C(=O)N[C@@H](CC(C)C)C(=O)N[C@H](C=NN(C)C(=O)OC(C)(C)C)Cc3ccccc3)oc12`, the Inhibition is listed as 99% in the test on Plasmodium falciparum [1], 89% with Plasmodium falciparum [2] and 5% in the test on HepG2.

`Cc1ccc(OCC2CCN(c3ncc(C(=O)NCCCN4CCCC4=O)cc3Cl)CC2)cc1`: the Inhibition was found to be 94% in the test with Plasmodium falciparum [1], 71% with Plasmodium falciparum [2] and 7% in the test on HepG2.

Consider `Cl.Oc1ccc(CCCc2cc(Oc3c(I)cc(CCc4ncc[nH]4)cc3I)ccc2O)cc1`, for which the Inhibition in the test with Plasmodium falciparum [1] is recorded as 95%; in the test on Plasmodium falciparum [2] it was 7%; in the test on HepG2 it was 26%.

For the compound `Cc1cc(=NN=Cc2ccc(Cl)cc2)c2cccc(C)c2[nH]1`, the values for the Inhibition in the test with Plasmodium falciparum [1], with Plasmodium falciparum [2] and in the test on HepG2 were 100%, 47% and 0%, respectively.

`CO.Cc1nc(N)nc(N)c1OCc1cccc2c1ccc1ccccc12.Cl`: the Inhibition worked out at 95% with Plasmodium falciparum [1], 16% in the test on Plasmodium falciparum [2] and 54% in the test on HepG2.

On to `Fc1ccc2c(NN=Cc3ccccc3)ccnc2c1`, for which the Inhibition stood at 100% in the test with Plasmodium falciparum [1], 99% in the test with Plasmodium falciparum [2] and 1% in the test on HepG2.

With `CCCCc1cc(O)c2c(c1)OC(C)(C)C=C2C1=CCN(Cc2ccccc2)CC1`, the Inhibition is given as 98% in the test on Plasmodium falciparum [1], 3% with Plasmodium falciparum [2] and 9% with HepG2.

Regarding `Cn1nc(-c2ccc(CN[C@@H]3CCc4ccc(O)cc43)cc2)c2cnc(NCCCN3CCCC3)nc21`, the Inhibition in the test on Plasmodium falciparum [1] worked out at 100%; in the test with Plasmodium falciparum [2] it was 61%; in the test on HepG2, 8%.

On to `CN(C)CCOc1cc(NC(=O)Nc2cccc([N+](=O)[O-])c2)ccc1I`, for which the Inhibition in the test on Plasmodium falciparum [1] came out at 100%; with Plasmodium falciparum [2] it was 51%; in the test with HepG2 it was 8%.

For `CN1CCC(NCc2ccc(S(=O)(=O)Nc3ccc(Oc4cccc(Cl)c4)cc3)cc2)CC1.O=C(O)C(F)(F)F`, the Inhibition in the test on Plasmodium falciparum [1] is 99%; with Plasmodium falciparum [2], 5%; in the test with HepG2 it was 47%.

For `CCCCOc1c(CCC)cc(Cc2cnc(N)nc2N)cc1CCC.Cl`, the figures for the Inhibition in the test with Plasmodium falciparum [1], in the test with Plasmodium falciparum [2] and in the test with HepG2 were 97%, 0% and 27%, respectively.

Consider `COc1ccc(S(=O)(=O)N2CCOCC2)cc1NC(=O)c1cc2ccccc2o1`, for which the Inhibition amounted to 93% in the test on Plasmodium falciparum [1], 0% with Plasmodium falciparum [2] and 8% in the test on HepG2.

Regarding `Br.CC1(C)NC(N)=NC(=N)N1OCCCCOc1ccccc1`, the figures for the Inhibition in the test on Plasmodium falciparum [1], in the test on Plasmodium falciparum [2] and in the test with HepG2 were 95%, 95% and 60%, respectively.

On to `COc1ccc2c(=NN=Cc3cccnc3)cc(C)[nH]c2c1`, for which the Inhibition is listed as 85% in the test with Plasmodium falciparum [1], 12% with Plasmodium falciparum [2] and 0% in the test with HepG2.

Regarding `CN=C(S)NN=C(C)c1ccccn1`, the values for the Inhibition with Plasmodium falciparum [1], in the test on Plasmodium falciparum [2] and with HepG2 were 98%, 99% and 64%, respectively.

For `COCCNCc1cccc(-c2ccc3c(Nc4cc(O)c(Cl)cc4F)ccnc3c2)c1`, the Inhibition in the test on Plasmodium falciparum [1] was 100%; in the test on Plasmodium falciparum [2], 79%; with HepG2, 0%.

Take `CCC[C@@H]([C@@H](CC(C)C)C(=O)N[C@@H](CCCCNC(=O)c1ccccn1)C(=O)Nc1nccs1)N(O)C=O`: the Inhibition is 100% with Plasmodium falciparum [1], 100% in the test with Plasmodium falciparum [2] and 0% with HepG2.

As for `CCCNCCc1ccc(NS(=O)(=O)c2cccc(-c3ccc(Cl)cc3)c2)cc1.Cl`, the Inhibition with Plasmodium falciparum [1] is reported as 100%; in the test with Plasmodium falciparum [2], 36%; in the test with HepG2 it was 36%.

Turning to `COc1ccc2nccc(N3CCC(NCCNCc4ccc5c(n4)NC(=O)CS5)C3)c2n1.Cl` (stereo not drawn), the Inhibition came out at 100% with Plasmodium falciparum [1], 5% in the test on Plasmodium falciparum [2] and 0% in the test on HepG2.

On to `COc1cccc2cc(C(=O)N[C@@H](CC(C)C)C(=O)N[C@H](C=NN3CCOC3=O)Cc3ccccc3)oc12`, for which the figures for the Inhibition in the test with Plasmodium falciparum [1], in the test on Plasmodium falciparum [2] and in the test on HepG2 were 96%, 70% and 6%, respectively.

Take `COc1ccc(C(=O)CCC(=O)N(Cc2ccc(-c3ccc(CNCCc4ccc(S(C)(=O)=O)cc4)cn3)cc2)C2CC3CCC2C3)cc1F.O=C(O)C(F)(F)F` (stereo not drawn): the Inhibition in the test with Plasmodium falciparum [1] is 97%; in the test with Plasmodium falciparum [2] it was 34%; with HepG2 it was 5%.

For `CCOc1ccc(-c2nonc2NC(=O)c2ccccc2OC)cc1OCC`, the Inhibition was 100% in the test on Plasmodium falciparum [1], 99% in the test on Plasmodium falciparum [2] and 24% in the test on HepG2.

As to `CCCc1cc(OC)c(CC2c3cc(O)c(Cl)cc3CCN2C)cc1OC.Cl` (stereo not drawn), the figures for the Inhibition in the test on Plasmodium falciparum [1], in the test on Plasmodium falciparum [2] and in the test with HepG2 were 100%, 99% and 19%, respectively.

On to `CCc1c(C)nc(-n2nc(C)cc2NC(=O)c2cccc3ccccc23)[nH]c1=O`, for which the results for the Inhibition in the test on Plasmodium falciparum [1], in the test with Plasmodium falciparum [2] and in the test with HepG2 were 98%, 89% and 39%, respectively.

`Cc1cc(CN2CCC(C(=O)Nc3ccc(-c4nc5ccccc5[nH]4)cc3)CC2)oc1C`: the Inhibition with Plasmodium falciparum [1] was 95%; in the test on Plasmodium falciparum [2], 9%; in the test on HepG2, 0%.

On to `CCNc1cc(C(=O)N[C@@H](Cc2cccc(F)c2)[C@H](O)CNC(C)CCCC(C)C)cc(N2CCCCS2(=O)=O)c1.Cl` (stereo partly drawn), for which the Inhibition with Plasmodium falciparum [1] is recorded as 98%; in the test on Plasmodium falciparum [2], 97%; in the test on HepG2, 0%.

Regarding `COc1ccc(Nc2nc(NCc3cccnc3)cc(-c3ccc(OC)cc3)n2)cc1`, the Inhibition stood at 89% with Plasmodium falciparum [1], 16% in the test with Plasmodium falciparum [2] and 0% in the test on HepG2.
